About 83,000 compounds went through this panel and 20% of them were active in at least one assay; those are over-represented in the sample as a whole.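 96-well plates, one dose, 48 hours. Percent growth reported; active if below 10.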 Values without a mark were called inactive. Active and inactive are the calls of the source.

The first assay relates to MDA-MB-231 breast. In words: NCI-60 one-dose screen, 48 h (100 = growth as untreated, 0 = no growth, -100 = all killed). The conditions noted are these: 10 µM unless noted.
On to `COc1ccc(/C=N/Nc2cc(=O)[nH]c3ccc(Cl)cc23)cc1`, for which the growth is 71.3%.

As to `CCCCCCN(CCCCCC)c1ccc(/C=C2/SC(=O)NC2=O)c(C)c1`, the growth was 111%.

For `CC(=O)Oc1ccccc1C(=O)N=C1[Se]CCCN1C(=O)c1ccccc1OC(C)=O`, the growth was -57.6% (active).

Take `CC(C)OC(=O)Nc1ccc(-c2nc(-c3cccc(OCCN4CCOCC4)c3)c(-c3ccnc(Br)c3)[nH]2)cc1`: the growth is 39.3%.

For the compound `Cc1cc2nc3ccc(N=Nc4ccc(N(C)C)cc4)cc3n(-c3ccccc3)c-2cc1=N`, the growth was -27.9% (active).

For `CCCCn1c(-c2ccc(-c3nc(-c4ccc(Cl)cc4)no3)cc2)nc(-c2ccccc2)c1-c1ccccc1`, the growth was 79.9%.

Consider `Oc1c(I)cc(I)cc1CNCCCN(Cc1ccccn1)Cc1ccccn1`, for which the growth is -66.2% (active).

Regarding `C/C(=N/NC(N)=S)c1sc(Nc2cccc(Cl)c2)nc1C`, the growth was 65%.

Consider `Cc1nn(-c2ccccc2)c2c1N=c1s/c(=C\c3ccc(C(F)(F)F)cc3)c(=O)n1CN2`, for which the growth is 56.2%.

As to `O=C(O)CCC(=O)Nc1nnc(-c2ccccc2)s1`, the growth was 108%.

Consider `Oc1ccc(Cl)cc1Cc1cc(Cl)cc(Cl)c1O`, for which the growth was 69.2%.

With `O=c1c2cccc(Cl)c2sc2c(NCCCNCCO)nc3ccccc3c12`, the growth is -25.3% (active).

On to `COc1cc(C2CC(c3cccc(Br)c3)=NN2C(C)=O)cc(OC)c1OC` (stereo unspecified), for which the growth was 4.94% (active).

As to `COc1ccc(-c2nc(NN)c3c(C)nn(-c4ccc(F)cc4)c3n2)cc1`, the growth was 53.1%.

On to `CCOC(=O)NCCc1ccccc1`, for which the growth was 116%.

On to `COc1ccccc1/C=C1\Oc2cc(OCCN3CCC(Cc4ccccc4)CC3)ccc2C1=O`, for which the growth is 90.3%.

With `O=C(COc1ccc(/C=C2\Cc3ccc(Cl)cc3C2=O)cc1)Nc1nc2ccccc2s1`, the growth was 96%.

For `CCc1cccc2c3c(sc12)C(c1ccc(F)cc1)C(C#N)=C(N)O3` (stereo unspecified), the growth was 21.1%.

Take `Cc1ccc(C(=O)N/N=C/c2cccc([N+](=O)[O-])c2)cn1`: the growth was 95.6%.

As to `CCOC(=O)C1=C(N)Oc2c(sc3c(C)cccc23)C1c1ccc(Cl)cc1` (stereo unspecified), the growth is 49.8%.

Regarding `COc1ccc(-n2c(N)c(-c3nc4ccccc4[nH]3)cc(C#N)c2=O)cc1`, the growth was 90.8%.

With `Cc1cc2nc3cc(C)c(N)cc3[n+](-c3ccccc3)c2cc1N`, the growth was 90.3%.

Consider `COc1c(N2CC3CCCN(C(C)=O)C3C2)c(F)cc2c(=O)c(C(=O)N[C@H]3C(O)[C@@H](O)C(CO)O[C@H]3O)cn(C3CC3)c12` (stereo partly specified), for which the growth was 103%.

Take `COc1ccc(C2CC(c3ccc(Nc4nc(Nc5ccc(F)cc5)nc(Nc5ccc(Cl)cc5)n4)cc3)=NN2C(C)=O)cc1` (stereo unspecified): the growth is 90.9%.

Consider `O=c1[nH][n+](-c2ccc(Br)cc2)no1`, for which the growth was 68.7%.

Consider `O=C(CSc1nccc(Nc2ccc(S(=O)(=O)Nc3nccs3)cc2)n1)c1ccc(C(F)(F)F)cc1`, for which the growth is 120%.

As for `COc1cc(C2CC(c3ccc(N(C)C)cc3)=NN2C(C)=O)cc(OC)c1OC` (stereo unspecified), the growth was 56.3%.

For the compound `COc1ccc2c(c1)c(-c1ccc(-c3cn(C)c4ccc(OC)cc34)o1)cn2C`, the growth is 69.1%.

For `COc1ccc(CN2c3ccccc3CCc3ccccc32)cc1F`, the growth is 17.5%.

With `CC(=O)N1N=C(c2ccc(Nc3nc(Nc4ccc(F)cc4)nc(Nc4ccc(Cl)cc4)n3)cc2)CC1c1ccc(Cl)cc1` (stereo unspecified), the growth is 76.2%.

`COc1ccc(OC)c(/C=C/c2nnc(Nc3ccccc3)o2)c1`: the growth is 95%.

As for `COc1cc2cc(Oc3ccc(NC(=O)Nc4ccc(Cl)c(C(F)(F)F)c4)cc3)c(C)nc2cc1OCCN1CCOCC1`, the growth was 38.4%.

As for `CCOC(=O)C1=C(N)Oc2c(sc3c(C)cccc23)C1c1ccc(F)cc1` (stereo unspecified), the growth was 27.8%.

Consider `NCCCNc1nc2ccccc2c2c(=O)c3cccc(F)c3sc12`, for which the growth is 6.07% (active).

In the case of `CCc1ccc(Oc2c(-c3ccc(OCc4ccc(Cl)cc4)cc3O)n[nH]c2C(F)(F)F)cc1`, the growth is 27.6%.

Consider `COc1ccc2sc3c(NCCCNCCO)nc4ccccc4c3c(=O)c2c1`, for which the growth was -12.9% (active).

With `COc1nc2ccccc2cc1-c1nc2c(cnn2-c2ccc(Br)cc2)c(=O)[nH]1`, the growth was 66.9%.

With `Cc1oc2nc[nH]c(=O)c2c1C(=O)/C=C/c1ccc(Br)cc1`, the growth is 16.1%.

The test system of a further assay is RXF 393 renal. The assay is described as above. As to conditions: 10 µM unless noted.
For the compound `COc1ccc(/C=N/Nc2cc(=O)[nH]c3ccc(Cl)cc23)cc1`, the growth is 85.6%.

As to `CCCCCCN(CCCCCC)c1ccc(/C=C2/SC(=O)NC2=O)c(C)c1`, the growth is 101%.

`CC(=O)Oc1ccccc1C(=O)N=C1[Se]CCCN1C(=O)c1ccccc1OC(C)=O`: the growth was 6.8% (active).

With `CC(C)OC(=O)Nc1ccc(-c2nc(-c3cccc(OCCN4CCOCC4)c3)c(-c3ccnc(Br)c3)[nH]2)cc1`, the growth was -42.9% (active).

Regarding `Cc1cc2nc3ccc(N=Nc4ccc(N(C)C)cc4)cc3n(-c3ccccc3)c-2cc1=N`, the growth was -87.8% (active).

In the case of `CCCCn1c(-c2ccc(-c3nc(-c4ccc(Cl)cc4)no3)cc2)nc(-c2ccccc2)c1-c1ccccc1`, the growth was 101%.

`Oc1c(I)cc(I)cc1CNCCCN(Cc1ccccn1)Cc1ccccn1`: the growth was -86.6% (active).

Turning to `C/C(=N/NC(N)=S)c1sc(Nc2cccc(Cl)c2)nc1C`, the growth was 89.6%.

`Cc1nn(-c2ccccc2)c2c1N=c1s/c(=C\c3ccc(C(F)(F)F)cc3)c(=O)n1CN2`: the growth was 49.7%.

As to `O=C(O)CCC(=O)Nc1nnc(-c2ccccc2)s1`, the growth is 120%.

With `Oc1ccc(Cl)cc1Cc1cc(Cl)cc(Cl)c1O`, the growth is 74%.

As to `O=c1c2cccc(Cl)c2sc2c(NCCCNCCO)nc3ccccc3c12`, the growth is 50.3%.

For the compound `COc1cc(C2CC(c3cccc(Br)c3)=NN2C(C)=O)cc(OC)c1OC` (stereo unspecified), the growth is 33.3%.

In the case of `COc1ccc(-c2nc(NN)c3c(C)nn(-c4ccc(F)cc4)c3n2)cc1`, the growth was 51%.

On to `CCOC(=O)NCCc1ccccc1`, for which the growth was 115%.

As to `COc1ccccc1/C=C1\Oc2cc(OCCN3CCC(Cc4ccccc4)CC3)ccc2C1=O`, the growth was 69.9%.

On to `O=C(COc1ccc(/C=C2\Cc3ccc(Cl)cc3C2=O)cc1)Nc1nc2ccccc2s1`, for which the growth is 88.4%.

Regarding `CCc1cccc2c3c(sc12)C(c1ccc(F)cc1)C(C#N)=C(N)O3` (stereo unspecified), the growth was 1.43% (active).

Consider `Cc1ccc(C(=O)N/N=C/c2cccc([N+](=O)[O-])c2)cn1`, for which the growth is 110%.

On to `CCOC(=O)C1=C(N)Oc2c(sc3c(C)cccc23)C1c1ccc(Cl)cc1` (stereo unspecified), for which the growth is -7.89% (active).

As to `COc1ccc(-n2c(N)c(-c3nc4ccccc4[nH]3)cc(C#N)c2=O)cc1`, the growth is 67.2%.

Turning to `Cc1cc2nc3cc(C)c(N)cc3[n+](-c3ccccc3)c2cc1N`, the growth is 91.7%.

In the case of `COc1c(N2CC3CCCN(C(C)=O)C3C2)c(F)cc2c(=O)c(C(=O)N[C@H]3C(O)[C@@H](O)C(CO)O[C@H]3O)cn(C3CC3)c12` (stereo partly specified), the growth was 128%.

Regarding `COc1ccc(C2CC(c3ccc(Nc4nc(Nc5ccc(F)cc5)nc(Nc5ccc(Cl)cc5)n4)cc3)=NN2C(C)=O)cc1` (stereo unspecified), the growth is 86.6%.

For the compound `O=c1[nH][n+](-c2ccc(Br)cc2)no1`, the growth was 105%.

For the compound `O=C(CSc1nccc(Nc2ccc(S(=O)(=O)Nc3nccs3)cc2)n1)c1ccc(C(F)(F)F)cc1`, the growth is 95.5%.

Turning to `COc1cc(C2CC(c3ccc(N(C)C)cc3)=NN2C(C)=O)cc(OC)c1OC` (stereo unspecified), the growth was -17.7% (active).

On to `COc1ccc2c(c1)c(-c1ccc(-c3cn(C)c4ccc(OC)cc34)o1)cn2C`, for which the growth is 66.8%.

As for `COc1ccc(CN2c3ccccc3CCc3ccccc32)cc1F`, the growth was 17.8%.

As for `CC(=O)N1N=C(c2ccc(Nc3nc(Nc4ccc(F)cc4)nc(Nc4ccc(Cl)cc4)n3)cc2)CC1c1ccc(Cl)cc1` (stereo unspecified), the growth is 88.8%.

Turning to `COc1ccc(OC)c(/C=C/c2nnc(Nc3ccccc3)o2)c1`, the growth was 93.6%.

`COc1cc2cc(Oc3ccc(NC(=O)Nc4ccc(Cl)c(C(F)(F)F)c4)cc3)c(C)nc2cc1OCCN1CCOCC1`: the growth is 43.7%.

As for `CCOC(=O)C1=C(N)Oc2c(sc3c(C)cccc23)C1c1ccc(F)cc1` (stereo unspecified), the growth was -7.13% (active).

With `NCCCNc1nc2ccccc2c2c(=O)c3cccc(F)c3sc12`, the growth was 52.4%.

Turning to `CCc1ccc(Oc2c(-c3ccc(OCc4ccc(Cl)cc4)cc3O)n[nH]c2C(F)(F)F)cc1`, the growth was 65%.

Regarding `COc1ccc2sc3c(NCCCNCCO)nc4ccccc4c3c(=O)c2c1`, the growth is 52.3%.

Consider `COc1nc2ccccc2cc1-c1nc2c(cnn2-c2ccc(Br)cc2)c(=O)[nH]1`, for which the growth was -7.26% (active).

In the case of `Cc1oc2nc[nH]c(=O)c2c1C(=O)/C=C/c1ccc(Br)cc1`, the growth was 4.34% (active).

The values are drawn from PubChem BioAssay (NCI).
